Results: PubChem BioAssay AID1159580 (chemical genetic matrix, 2015)
Values joined by “and” are separate entries in the source; they are usually repeats but may differ in a detail not shown here. Equal values may be shown once. In all, about 5,500 compounds went through this assay and about 2,000 (36%) were called active. Inconclusive results (about 18%) are left out. Cut-off read from the data, not from the text of the source: active = normalized growth mostly below about 0.91 (no sharp cut-off); inconclusive = no clear call, values can overlap the other calls; inactive = mostly above about 0.92. Some of the results follow.

Test: chemical genetic growth profiling, strain panel (AID 1159580);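 note: tested at 20 µM; growth read once vehicle control cultures reached saturation at 30 °C; 1 = growth at the plate median or of vehicle wells; lower values mean less growth of the strain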
Conditions: S. cerevisiae deletion strains, growth OD

Measured: normalized growth

O=C1NS(=O)(=O)c2ccccc21
inactive: locus YAL013W, strain DEP1, active compounds read low 1.01 | locus YAL021C, strain ccr4, active compounds read low 0.965 | locus YAL026C, strain drs2, active compounds read low 1.04 | locus YAL030W, strain snc1, active compounds read low 1.02 | locus YBL061C, strain skt5, active compounds read low 1.03 | locus YBR009C, strain hhf1, active compounds read low 1.03 | locus YBR021W, strain FUR4, active compounds read low 1.02 | locus YBR023C, strain chs3, active compounds read low 1.02 | locus YBR171W, strain sec66, active compounds read low 1.03 | locus YBR229C, strain ROT2, active compounds read low 1.01 | locus YBR231C, strain swc5, active compounds read low 1.02 | locus YBR279W, strain paf1, active compounds read low 1.01 | locus YCL011C, strain gbp2, active compounds read low 1.02 | locus YCL016C, strain dcc1, active compounds read low 0.988 | locus YCL029C, strain bik1, active compounds read low 0.994 | locus YCL061C, strain MRC1, active compounds read low 1.02 | locus YCL069W, strain vba3, active compounds read low 1.02 | locus YCR088W, strain abp1, active compounds read low 1.02 | locus YDL005C, strain med2, active compounds read low 1.03 | locus YDL035C, strain GPR1, active compounds read low 0.994 | locus YDL040C, strain nat1, active compounds read low 1.02 | locus YDL074C, strain BRE1, active compounds read low 1.01 | locus YDL101C, strain DUN1, active compounds read low 1.01 | locus YDL134C, strain PPH21, active compounds read low 1 | locus YDL185W, strain tfp1, active compounds read low 0.994 | locus YDL192W, strain arf1, active compounds read low 1 | locus YDR001C, strain nth1, active compounds read low 1.01 | locus YDR069C, strain doa4, active compounds read low 1.04 | locus YDR101C, strain arx1, active compounds read low 0.983 | locus YDR137W, strain rgp1, active compounds read low 1.03 | locus YDR159W, strain sac3, active compounds read low 1.11 | locus YDR162C, strain NBP2, active compounds read low 0.998 | locus YDR195W, strain ref2 0.993 | locus YDR297W, strain sur2, active compounds read low 1.02 | locus YDR318W, strain mcm21, active compounds read low 0.979 | locus YDR334W, strain swr1, active compounds read low 1.02 | locus YDR335W, strain msn5, active compounds read low 1.01 | locus YDR388W, active compounds read low 0.991 | locus YDR392W, strain spt3, active compounds read low 0.957 | locus YDR502C, strain sam2, active compounds read low 0.995 | locus YEL003W, strain gim4, active compounds read low 1.03 | locus YEL037C, strain rad23, active compounds read low 1.01 | locus YEL061C, strain CIN8 (second series), active compounds read low 1.02 | locus YEL061C, strain CIN8, active compounds read low 1.01 | locus YER015W, strain faa2, active compounds read low 1.02 | locus YER016W, strain bim1, active compounds read low 1.02 | locus YER110C, active compounds read low 0.987 | locus YER111C, strain swi4, active compounds read low 1.02 | locus YER155C, strain BEM2 (second series), active compounds read low 1.07 | locus YER155C, strain BEM2, active compounds read low 0.997 | locus YER167W, strain BCK2, active compounds read low 1 | locus YFR010W, strain ubp6, active compounds read low 1.03 | locus YGL078C, strain dbp3, active compounds read low 1 | locus YGL086W, strain mad1, active compounds read low 0.998 | locus YGL167C, strain pmr1, active compounds read low 1.02 | locus YGL173C, strain kem1, active compounds read low 1.06 | locus YGL227W, strain vid30, active compounds read low 1.02 | locus YGL240W, strain doc1, active compounds read low 1.05 | locus YGL248W, strain PDE1, active compounds read low 1.03 | locus YGL253W, strain hxk2, active compounds read low 1.05 | locus YGR078C, strain PAC10, active compounds read low 1.05 | locus YGR135W, strain pre9, active compounds read low 0.984 | locus YGR252W, strain gcn5, active compounds read low 0.976 | locus YHR013C, strain ard1, active compounds read low 1.02 | locus YHR027C, strain rpn1, active compounds read low 1.05 | locus YHR030C, strain SLT2, active compounds read low 1 and 0.989 | locus YHR079C, strain IRE1 (second series), active compounds read low 0.984 | locus YHR079C, strain IRE1, active compounds read low 0.984 | locus YHR094C, strain hxt1, active compounds read low 0.988 | locus YHR129C, strain ARP1, active compounds read low 1.02 | locus YHR142W, strain chs7, active compounds read low 1.03 | locus YHR200W, strain rpn10, active compounds read low 0.991 | locus YIL066C, strain RNR3, active compounds read low 1.02 | locus YIL073C, strain SPO22, active compounds read low 0.958 | locus YIL125W, strain kgd1, active compounds read low 0.989 | locus YIR030C, strain dcg1, active compounds read low 0.998 | locus YJL092W, strain hpr5, active compounds read low 1.02 | locus YJL095W, strain BCK1 (second series), active compounds read low 1.02 | locus YJL095W, strain BCK1, active compounds read low 1.04 and 0.999 | locus YJL115W, strain asf1, active compounds read low 1.02 | locus YJL129C, strain trk1, active compounds read low 1.04 | locus YJL134W, strain LCB3, active compounds read low 0.999 | locus YJL154C, strain vps35, active compounds read low 1.02 | locus YJL164C, strain tpk1, active compounds read low 0.993 | locus YJL166W, strain qcr8, active compounds read low 1.04 | locus YJL168C, strain set2, active compounds read low 0.984 | locus YJL187C, strain SWE1 (second series), active compounds read low 1.03 | locus YJR043C, strain POL32, active compounds read low 0.977
